Data as given in PubChem BioAssay (NCATS).
Inconclusive results are not listed. The source made the active and inactive calls. Unless noted, the call rests on the fitted dose curve; in most records, active means well fitted curve in the direction sought with a large enough effect; inconclusive means small, poorly fitted or top-dose-only effect, or another doubt; inactive means no such curve, though single readings can be large; an effect the other way counts as inactive or inconclusive.

Key:
[1] = Cell Viability - BJ (AID 421; calls by dose curve;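 further: potency means the concentration at half of the fitted maximal effect; cells exposed to compound for 40 hours at 37 °C before readout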); details: BJ fibroblast viability, qHTS
Summary of the method: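 Luminescent ATP signal (CellTiter-Glo, 20 min at room temperature) served as the read-out of viable BJ cells after 40 hours of compound treatment. Responses were scaled between DMSO and 100 uM tamoxifen, and AC50 values were obtained by Hill modeling.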

[2] = Cell Viability - Jurkat (AID 426;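 active means dose-dependent loss of cell ATP signal giving a full or clear fitted curve, ranked by lower potency value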;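 further: potency means the concentration at half of the fitted maximal effect; cells exposed to compound for 40 hours at 37 °C before ATP read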); details: qHTS
Summary of the method: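 Cytotoxicity was scored as loss of cellular ATP, measured by luciferase-based luminescence, in Jurkat clone E6-1 cells after 40 h compound treatment; tamoxifen and doxorubicin served as positive controls.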

[3] = Cell Viability - Hek293 (AID 427;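 active means compounds whose dose-response curve shows a full or clear partial loss of cell viability, called from curve shape rather than a numeric limit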;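 further: potency means the concentration at half of the fitted maximal effect; cells exposed to compound for 40 hours at 37 °C before reading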); details: qHTS
Summary of the method: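 Luminescent ATP read-out (CellTiter-Glo, 20 min RT) after 40 hr compound exposure at 37 °C in complete medium. Signal normalized to DMSO (basal) and 100 uM tamoxifen (100% inhibition); concentration-response fitted with the standard Hill equation to give AC50.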

[4] = Cell Viability - HepG2 (AID 433; calls by dose curve;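 further: potency means the concentration at half of the fitted maximal effect; potency for ATP loss meaning cytotoxicity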); details: qHTS
Summary of the method: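 ATP luminescence (CellTiter-Glo) after 40 h compound exposure, 37 °C, HepG2, 1500 cells/well, complete medium. Normalized: DMSO = basal, 100 uM tamoxifen = 100% inhibition. AC50 via standard Hill equation.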

[5] = Cell Viability - MRC5 (AID 434; calls by dose curve;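 further: potency means the concentration at half of the fitted maximal effect; cells exposed to compound for 40 hours at 37 °C; potency reflects cytotoxicity seen as loss of intracellular ATP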); details: MRC5 lung fibroblast viability, qHTS
Summary of the method: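 ATP luminescence read-out (CellTiter-Glo, 20 min RT) after 40 hr, 37 °C compound exposure of 1500 MRC5 cells/well. Data normalized to DMSO (basal) and 100 uM tamoxifen (100% inhibition); AC50 from standard Hill equation.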

[6] = Cell Viability - SK-N-SH (AID 435; calls by dose curve; further: potency means the concentration at half of the fitted maximal effect); details: SK-N-SH neuroblastoma cell viability qHTS
Summary of the method: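 CellTiter-Glo ATP luminescence, 20 min RT read; cells pre-plated 5 hr, compound 40 hr at 37 °C, 1500 cells/well, complete medium. Normalized DMSO = 0, 100 uM tamoxifen = 100% inhibition; Hill-fit AC50.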

[7] = target: Mitogen-activated protein kinase 10 (Mus musculus) (UniProt Q61831); assay: JNK3 AlphaScreen Assay (AID 530; active means well fitted curve in either direction with a large enough effect, not every such curve was filed as active;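 further: kinase came from lysate of stimulated human HepG2 cells; signal reports phosphorylation of biotinylated GST-cJun 1-79 at Ser73 with 10 µM ATP; on the % scale 0 is the no-effect control and ±100 the full control effect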); details: JNK3 lysate, c-Jun phosphorylation; series mostly up to 57.1 µM
Summary of the method: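 HepG2 lysate (IL-1b/TNFa pre-activated) + biotin-GST-cJun 1-79 + anti-pSer73 cJun; cpd titration, 15 min RT; ATP 10 uM start; Tris pH 7.6, MgCl2, DTT, vanadate; beads in EDTA buffer; AlphaScreen.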

[8] = Cell Viability - N2a (AID 540); details: N2a mouse neuroblastoma cell viability; activity change, negative = cytotoxicity: at 92.2 µM (top of the series);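 further: plate controls were DMSO alone for no effect and tamoxifen control for full effect; nearly all actives have a fitted effect of over 45% in size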
Summary of the method: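 In this qHTS cytotoxicity screen, ATP-dependent luciferase luminescence reports viable N2a cells after a 40 hr compound exposure in complete culture medium. Potencies are AC50 values from standard Hill equation fits.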

[9] = Cell Viability - NIH 3T3 (AID 541); details: NIH 3T3 cell viability, qHTS; activity change, negative = cytotoxicity: at 92.2 µM (top of the series);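 further: plate controls were DMSO alone for no effect and tamoxifen positive control for full effect; nearly all actives have a fitted effect of over 25% in size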
Summary of the method: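 In this cytotoxicity screen, acute toxicity is scored as an ATP drop measured by CellTiter-Glo in NIH 3T3 fibroblasts following a 40 hr, 37 °C incubation with compound.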

[10] = Cell Viability - HUV-EC-C (AID 542); details: HUV-EC-C endothelial cell viability, qHTS; series mostly up to 92.2 µM; further: on the % scale 0 is the no-effect control and ±100 the full control effect; nearly all actives have a fitted effect of over 35% in size
Summary of the method: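 Concentration-dependent ATP loss in HUV-EC-C cells is the measure. Exposure lasts 40 hr at 37 °C; luminescence follows CellTiter-Glo addition, and Hill fits give AC50.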

[11] = Cell Viability - H-4-II-E (AID 543); details: H-4-II-E rat hepatoma viability; series mostly up to 92.2 µM; further: on the % scale 0 is the no-effect control and ±100 the full control effect; nearly all actives have a fitted effect of over 35% in size
Summary of the method: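 AC50 from Hill-modelled qHTS concentration-response curves. H-4-II-E rat hepatoma cells in complete medium, 40 hr exposure at 37 °C, viability by CellTiter-Glo ATP luminescence.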

[12] = Cell Viability - SH-SY5Y (AID 544); details: SH-SY5Y neuroblastoma cell viability; viability change, negative = cytotoxic: at 92.2 µM (top of the series); further: nearly all actives have a fitted effect of over 55% in size
Summary of the method: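 Quantitative HTS in SH-SY5Y neuroblastoma cells, 40 hr treatment at 37 °C, ATP content by luciferase luminescence; AC50 from Hill fits.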

[13] = Cell Viability - Renal Proximal Tubule (AID 545); details: renal proximal tubule cells viability, primary cells of rat origin; series mostly up to 91.7 µM; further: nearly all actives have a fitted effect of over 40% in size
Summary of the method: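 Rat kidney proximal tubule cells, freshly isolated; 1000 cells/well, 5 hr settle, compound 40 hr 37 °C. CellTiter-Glo 20 min RT, luminescence read. AC50 by standard Hill fit.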

[14] = Cell Viability - Mesenchymal (AID 546); details: mesenchymal cells viability, qHTS; series mostly up to 91.7 µM;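 further: cells exposed to compound for 40 hours before reading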
Summary of the method: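 Human renal mesenchymal cells (glomerulus-derived), 1000 cells/well, 5 hr 37 °C pre-incubation; compound 40 hr, 37 °C; CellTiter-Glo, 20 min RT; luminescence; AC50 via Hill equation.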

[15] = Cellular Toxicity (caspase-3) HepG2 (AID 654); details: HepG2 caspase-3 activation, luminescence; series mostly up to 92.2 µM;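 further: cells exposed to compound for 16 hours before reading; 0% = DMSO alone and 100% = caspase signal from 100 µM tamoxifen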
Summary of the method: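 Concentration-response AC50 values reflect caspase-3/7 induction in HepG2 cells after 16 hours of compound exposure, quantified by luminescence from liberated aminoluciferin and referenced to 100 uM tamoxifen as full stimulation.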

[16] = Cellular Toxicity (caspase-3) Jurkat (AID 655); details: Jurkat caspase-3 activation, luminescence; caspase-3 activation: at 92.2 µM (top of the series), DMSO = 0%, tamoxifen = 100%;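 further: cells exposed to compound for 16 h at 37 °C before reading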
Summary of the method: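 Luminescent caspase-3/7 readout (aminoluciferin substrate cleavage) in human T-cell leukemia Jurkat cells after 16 hr compound exposure. Concentration-response normalized to DMSO and 100 uM tamoxifen; AC50 by standard Hill equation.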

[17] = Cellular Toxicity (caspase-3) HUV-EC-C (AID 656); details: HUV-EC-C cells, caspase-3 activation (apoptosis), vehicle = 0, 100 µM tamoxifen = 100%; series mostly up to 92.2 µM
Summary of the method: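 Luminescent caspase-3/7 activation (aminoluciferin substrate cleavage) in HUV-EC-C cells after 16 hr compound exposure, 37°C. Signal normalized to DMSO basal and 100 uM tamoxifen as 100%; AC50 from concentration-response fitted with the Hill equation.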

[18] = Cellular Toxicity (caspase-3) SHSY5Y (AID 657); details: SH-SY5Y caspase-3 activation, DMSO zero, 10 µM staurosporine = 100%; series mostly up to 91.7 µM;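 further: cells exposed to compound for 16 hours at 37 °C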
Summary of the method: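 Luminescent caspase-3/7 readout (aminoluciferin release) in SH-SY5Y cells after 16 h compound exposure in complete medium. Activity scaled between DMSO basal and 10 uM staurosporine as 100%; concentration-response fitted to Hill equation for AC50.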

[19] = Cellular Toxicity (caspase-3) BJ (AID 658); details: BJ fibroblasts, luminescence, normalized: DMSO 0%, staurosporine 100%; series mostly up to 91.7 µM
Summary of the method: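 qHTS, BJ fibroblasts, 1000 cells/well; 5 hr preincubation, 16 hr compound, 37 °C; Caspase-Glo 3/7 reagent, 1 hr RT; luminescence. DMSO = 0%, 10 uM staurosporine = 100%. Hill-equation AC50.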

[20] = Cellular Toxicity (caspase-3) MRC-5 (AID 659); details: MRC-5 cells, luminescence, normalized: DMSO 0%, 10 µM staurosporine 100%; series mostly up to 91.7 µM;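 further: cells exposed to compound for 16 h at 37 °C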
Summary of the method: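 MRC-5 fibroblasts, 1500/well; 16 h cpd, 37 °C; Caspase-Glo 3/7, 1 h RT; lumi read. Norm: DMSO = 0%, 10 uM staurosporine = 100%. Hill-fit AC50 from qHTS conc-response.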

CCc1ccccc1O
inactive: Potency [1] > 92 µM | Potency [2] > 92 µM | Potency [3] > 92 µM | Potency [4] > 92 µM | Potency [5] > 92 µM | Potency [6] > 92 µM | outcome [7] | activity change, negative = cytotoxicity [8] 2.33% | Potency [9] | Potency [10] | Potency [11] | Potency [12] | Potency [13] | Potency [14] | Potency [15] | caspase-3 activation [16] 0.741% | outcome [17] | outcome [18] | outcome [19] | outcome [20]

Clc1cc(Cl)cc(Cl)c1
inactive: Potency [1] > 92 µM | Potency [2] > 92 µM | Potency [3] > 92 µM | Potency [4] > 92 µM | Potency [5] > 92 µM | Potency [6] > 92 µM | outcome [7] | activity change, negative = cytotoxicity [8] 4.86% | Potency [9] | Potency [10] | Potency [11] | Potency [12] | Potency [13] | Potency [14] | Potency [15] | caspase-3 activation [16] 0.897% | outcome [17] | outcome [18] | outcome [19] | outcome [20]

C[C@@H]1CC2(OC3C[C@@]4(C)C5=CC[C@H]6C(C)(C)C(O[C@@H]7OC[C@@H](O)[C@H](O)[C@H]7O)CC[C@@]67C[C@@]57CC[C@]4(C)C31)OC(O)C1(C)OC21 (stereo partly drawn)
inactive: Potency [1] > 92 µM | Potency [2] > 92 µM | Potency [3] > 92 µM | Potency [4] > 92 µM | Potency [5] > 92 µM | Potency [6] > 92 µM | outcome [7] | activity change, negative = cytotoxicity [8] -8.85% | Potency [9] | Potency [10] | Potency [11] | Potency [12] | Potency [13] | Potency [14] | Potency [15] | caspase-3 activation [16] 2.56% | outcome [17] | outcome [18] | outcome [19] | outcome [20]

O=C1NC(=O)c2cc([N+](=O)[O-])ccc21
inactive: Potency [1] > 92 µM | Potency [2] > 92 µM | Potency [3] > 92 µM | Potency [4] > 92 µM | Potency [5] > 92 µM | Potency [6] > 92 µM | outcome [7] | activity change, negative = cytotoxicity [8] -3.32% | Potency [9] | Potency [10] | Potency [11] | Potency [12] | Potency [13] | Potency [14] | Potency [15] | caspase-3 activation [16] 0.91% | outcome [17] | outcome [18] | outcome [19]

CCCCC(CC)COCC1CO1 (stereo not drawn)
inactive: Potency [1] > 92 µM | Potency [2] > 92 µM | Potency [3] > 92 µM | Potency [4] > 92 µM | Potency [5] > 92 µM | Potency [6] > 92 µM | outcome [7] | activity change, negative = cytotoxicity [8] -13.9% | Potency [9] | Potency [10] | Potency [11] | Potency [12] | Potency [13] | Potency [14] | Potency [15] | caspase-3 activation [16] -3.18% | outcome [17] | outcome [18] | outcome [19] | outcome [20]

CCCCCCCN
inactive: Potency [1] > 92 µM | Potency [2] > 92 µM | Potency [3] > 92 µM | Potency [4] > 92 µM | Potency [5] > 92 µM | Potency [6] > 92 µM | outcome [7] | activity change, negative = cytotoxicity [8] -10.2% | Potency [9] | Potency [10] | Potency [11] | Potency [12] | Potency [13] | Potency [14] | Potency [15] | caspase-3 activation [16] -1.01% | outcome [17] | outcome [18] | outcome [19]

COC(=O)CCCC(=O)OC
inactive: Potency [1] > 92 µM | Potency [2] > 92 µM | Potency [3] > 92 µM | Potency [4] > 92 µM | Potency [5] > 92 µM | Potency [6] > 92 µM | outcome [7] | activity change, negative = cytotoxicity [8] 3.33% | Potency [9] | Potency [10] | Potency [11] | Potency [12] | Potency [13] | Potency [14] | Potency [15] | caspase-3 activation [16] 0.321% | outcome [17] | outcome [18] | outcome [19] | outcome [20]

CCCOCC(C)OCC(C)O (stereo not drawn)
inactive: Potency [1] > 92 µM | Potency [2] > 92 µM | Potency [3] > 92 µM | Potency [4] > 92 µM | Potency [5] > 92 µM | Potency [6] > 92 µM | outcome [7] | activity change, negative = cytotoxicity [8] -9.53% | Potency [9] | Potency [10] | Potency [11] | Potency [12] | Potency [13] | Potency [14] | Potency [15] | caspase-3 activation [16] -2.41% | outcome [17] | outcome [18] | outcome [19] | outcome [20]

Cc1ccc(C#N)cc1
inactive: Potency [1] > 92 µM | Potency [2] > 92 µM | Potency [3] > 92 µM | Potency [4] > 92 µM | Potency [5] > 92 µM | Potency [6] > 92 µM | outcome [7] | activity change, negative = cytotoxicity [8] 6% | Potency [9] | Potency [10] | Potency [11] | Potency [12] | Potency [13] | Potency [14] | Potency [15] | caspase-3 activation [16] 0.554% | outcome [17] | outcome [18] | outcome [19] | outcome [20]

CCC(C)(C)C(=O)O
inactive: Potency [1] > 92 µM | Potency [2] > 92 µM | Potency [3] > 92 µM | Potency [4] > 92 µM | Potency [5] > 92 µM | Potency [6] > 92 µM | outcome [7] | activity change, negative = cytotoxicity [8] 6.55% | Potency [9] | Potency [10] | Potency [11] | Potency [12] | Potency [13] | Potency [14] | Potency [15] | caspase-3 activation [16] -0.0519% | outcome [17] | outcome [18] | outcome [19] | outcome [20]

CC(O)CC(C)O (stereo not drawn)
inactive: Potency [1] > 92 µM | Potency [2] > 92 µM | Potency [3] > 92 µM | Potency [4] > 92 µM | Potency [5] > 92 µM | Potency [6] > 92 µM | outcome [7] | activity change, negative = cytotoxicity [8] -8.39% | Potency [9] | Potency [10] | Potency [11] | Potency [12] | Potency [13] | Potency [14] | Potency [15] | caspase-3 activation [16] 0.345% | outcome [17] | outcome [18] | outcome [19] | outcome [20]
